Test results published in PubChem BioAssay AID1159580 (chemical genetic matrix, 2015).
About 2,000 (36%) of roughly 5,500 compounds were called active. Another 18% or so got no clear call; they are omitted. Rule as the data show it: active = normalized growth mostly below about 0.91 (no sharp cut-off); inconclusive = no clear call, values can overlap the other calls; inactive = mostly above about 0.92. The list shows a part of the results.

Assay: chemical genetic growth profiling, strain panel (AID 1159580);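 also: tested at 20 µM; growth read once vehicle control cultures reached saturation at 30 °C; 1 = growth at the plate median or of vehicle wells; lower values mean less growth of the strain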
Conditions: growth OD

Measured: normalized growth

Nc1ccc(C(=O)O)cc1
inactive: S. cerevisiae deletion strains, locus YJR066W, strain TOR1, stronger effect = lower value 0.968 | S. cerevisiae deletion strains, locus YJR075W, strain HOC1, stronger effect = lower value 1.01 | S. cerevisiae deletion strains, locus YKL009W, strain mrt4, stronger effect = lower value 1.02 | S. cerevisiae deletion strains, locus YKL068W, stronger effect = lower value 0.993 | S. cerevisiae deletion strains, locus YKL085W, strain MDH1 (second series), stronger effect = lower value 0.998 | S. cerevisiae deletion strains, locus YKL085W, strain MDH1, stronger effect = lower value 0.998 | S. cerevisiae deletion strains, locus YKL160W, strain elf1, stronger effect = lower value 1.03 | S. cerevisiae deletion strains, locus YKL190W, strain CNB1, stronger effect = lower value 0.996 | S. cerevisiae deletion strains, locus YKR001C, strain vps1, stronger effect = lower value 1.01 | S. cerevisiae deletion strains, locus YKR026C, strain gcn3, stronger effect = lower value 1.04 | S. cerevisiae deletion strains, locus YKR091W, strain srl3, stronger effect = lower value 1.02 | S. cerevisiae deletion strains, locus YLL001W, strain dnm1, stronger effect = lower value 1.03 | S. cerevisiae deletion strains, locus YLL026W, stronger effect = lower value 1.04 | S. cerevisiae deletion strains, locus YLL041C, strain sdh2, stronger effect = lower value 1.02 | S. cerevisiae deletion strains, locus YLR027C, strain aat2, stronger effect = lower value 1.02 | S. cerevisiae deletion strains, locus YLR039C, strain RIC1, stronger effect = lower value 0.996 | S. cerevisiae deletion strains, locus YLR058C, strain SHM2, stronger effect = lower value 1.01 | S. cerevisiae deletion strains, locus YLR102C, strain apc9, stronger effect = lower value 1.01 | S. cerevisiae deletion strains, locus YLR113W, strain HOG1, stronger effect = lower value 1.01 | S. cerevisiae deletion strains, locus YLR221C, strain rsa3, stronger effect = lower value 1.02 | S. cerevisiae deletion strains, locus YLR258W, strain gsy2, stronger effect = lower value 1.01 | S. cerevisiae deletion strains, locus YLR262C, strain YPT6 (second series), stronger effect = lower value 1.02 | S. cerevisiae deletion strains, locus YLR262C, strain YPT6, stronger effect = lower value 1.07 | S. cerevisiae deletion strains, locus YLR268W, strain sec22, stronger effect = lower value 1.02 | S. cerevisiae deletion strains, locus YLR320W, strain mms22, stronger effect = lower value 1.01 | S. cerevisiae deletion strains, locus YLR330W, strain CHS5, stronger effect = lower value 1.01 | S. cerevisiae deletion strains, locus YLR342W, strain FKS1 (second series), stronger effect = lower value 1.02 | S. cerevisiae deletion strains, locus YLR342W, strain FKS1, stronger effect = lower value 1.05 | S. cerevisiae deletion strains, locus YLR357W, strain rsc2, stronger effect = lower value 1.03 | S. cerevisiae deletion strains, locus YLR370C, strain arc18, stronger effect = lower value 1.02 | S. cerevisiae deletion strains, locus YLR371W, strain rom2, stronger effect = lower value 1.01 | S. cerevisiae deletion strains, locus YLR384C, strain iki3, stronger effect = lower value 1.01 | S. cerevisiae deletion strains, locus YLR418C, strain cdc73, stronger effect = lower value 1.03 | S. cerevisiae deletion strains, locus YML016C, strain PPZ1, stronger effect = lower value 1.01 | S. cerevisiae deletion strains, locus YML032C, strain rad52, stronger effect = lower value 1.01 | S. cerevisiae deletion strains, locus YML120C, strain ndi1, stronger effect = lower value 1.04 | S. cerevisiae deletion strains, locus YML124C, strain tub3, stronger effect = lower value 1.01 | S. cerevisiae deletion strains, locus YMR058W, strain fet3, stronger effect = lower value 1.04 | S. cerevisiae deletion strains, locus YMR078C, strain ctf18, stronger effect = lower value 1.02 | S. cerevisiae deletion strains, locus YMR125W, strain sto1, stronger effect = lower value 1.01 | S. cerevisiae deletion strains, locus YMR129W, stronger effect = lower value 1.03 | S. cerevisiae deletion strains, locus YMR205C, strain PFK2, stronger effect = lower value 1.03 | S. cerevisiae deletion strains, locus YMR223W, strain ubp8, stronger effect = lower value 1.01 | S. cerevisiae deletion strains, locus YMR231W, strain pep5, stronger effect = lower value 1.02 | S. cerevisiae deletion strains, locus YMR263W, strain SAP30, stronger effect = lower value 1 | S. cerevisiae deletion strains, locus YMR307W, strain GAS1, stronger effect = lower value 1.05 | S. cerevisiae deletion strains, locus YNL067W, strain RPL9B, stronger effect = lower value 1 | S. cerevisiae deletion strains, locus YNL071W, strain lat1, stronger effect = lower value 1.01 | S. cerevisiae deletion strains, locus YNL183C, strain NPR1, stronger effect = lower value 0.953 | S. cerevisiae deletion strains, locus YNL209W, strain ssb2, stronger effect = lower value 1.02 | S. cerevisiae deletion strains, locus YNL233W, strain BNI4, stronger effect = lower value 1.01 | S. cerevisiae deletion strains, locus YNL248C, strain rpa49, stronger effect = lower value 1.05 | S. cerevisiae deletion strains, locus YNL250W, strain rad50, stronger effect = lower value 1.01 | S. cerevisiae deletion strains, locus YNL271C, strain bni1, stronger effect = lower value 1.03 | S. cerevisiae deletion strains, locus YNL298W, strain CLA4, stronger effect = lower value 1.01 | S. cerevisiae deletion strains, locus YNL307C, strain MCK1, stronger effect = lower value 1.01 | S. cerevisiae deletion strains, locus YNL322C, strain KRE1 (second series), stronger effect = lower value 1.01 | S. cerevisiae deletion strains, locus YNR049C, strain mso1, stronger effect = lower value 1.02 | S. cerevisiae deletion strains, locus YNR052C, strain pop2, stronger effect = lower value 1 | S. cerevisiae deletion strains, locus YOL006C, strain TOP1, stronger effect = lower value 1.06 | S. cerevisiae deletion strains, locus YOL012C, strain htz1 2.07 | S. cerevisiae deletion strains, locus YOL147C, strain pex11, stronger effect = lower value 1.01 | S. cerevisiae deletion strains, locus YOR001W, strain rrp6, stronger effect = lower value 1.05 | S. cerevisiae deletion strains, locus YOR061W, strain CKA2, stronger effect = lower value 1.01 | S. cerevisiae deletion strains, locus YOR069W, strain VPS5, stronger effect = lower value 1.01 | S. cerevisiae deletion strains, locus YOR070C, strain gyp1, stronger effect = lower value 1.01 | S. cerevisiae deletion strains, locus YOR080W, strain dia2, stronger effect = lower value 1.04 | S. cerevisiae deletion strains, locus YOR083W, strain WHI5, stronger effect = lower value 1.05 | S. cerevisiae deletion strains, locus YOR106W, strain vam3, stronger effect = lower value 1.04 | S. cerevisiae deletion strains, locus YOR136W, strain idh2, stronger effect = lower value 1.02 | S. cerevisiae deletion strains, locus YOR144C, strain elg1, stronger effect = lower value 1.01 | S. cerevisiae deletion strains, locus YOR184W, strain ser1, stronger effect = lower value 1.02 | S. cerevisiae deletion strains, locus YOR231W, strain MKK1, stronger effect = lower value 1.01 | S. cerevisiae deletion strains, locus YOR265W, strain rbl2, stronger effect = lower value 1.01 | S. cerevisiae deletion strains, locus YOR270C, strain vph1, stronger effect = lower value 1.07 | S. cerevisiae deletion strains, locus YOR290C, strain snf2, stronger effect = lower value 1.01 | S. cerevisiae deletion strains, locus YOR316C, strain cot1, stronger effect = lower value 1.01 | S. cerevisiae deletion strains, locus YPL051W, strain arl3, stronger effect = lower value 1.04 | S. cerevisiae deletion strains, locus YPL078C, strain atp4, stronger effect = lower value 1.05 | S. cerevisiae deletion strains, locus YPL106C, strain sse1, stronger effect = lower value 1.03 | S. cerevisiae deletion strains, locus YPL240C, strain hsp82, stronger effect = lower value 1.01 | S. cerevisiae deletion strains, locus YPL256C, strain CLN2, stronger effect = lower value 1.02 | S. cerevisiae deletion strains, locus YPR119W, strain clb2, stronger effect = lower value 1 | S. cerevisiae deletion strains, locus YPR141C, strain kar3, stronger effect = lower value 1.01 | S. cerevisiae deletion strains, locus YPR163C, strain tif3, stronger effect = lower value 1.02 | S. cerevisiae deletion strains, locus YPR167C, strain met16, stronger effect = lower value 1.02 | S. cerevisiae deletion strains, strain wtn01, stronger effect = lower value 1.02 | S. cerevisiae strains, strain wild type, stronger effect = lower value 1
